{
  "source": "PubChem BioAssay AID743313",
  "about": "(Broad Institute, 2014)",
  "note": "Active and inactive are the calls of the source.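 How the source made its calls: active means cell killing with a fitted half-maximal concentration no more than twice the top valid dose used; inconclusive means flat curve with a moderate signal drop, or poor fit; inactive means the rest.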",
  "data": [
    {"test": "HepG2 cell cytotoxicity, dose response, cytotoxicity control, plate reader, dry powder, set 7 (AID 743313)", "conditions": "HepG2 viability, ATP luminescence (CellTiter-Glo), 72 h; series mostly up to 26 µM; activity change, negative = cytotoxicity: at the top concentration", "values": [
      {"smiles": "O=c1[nH]c2ccccc2n1CCOc1ccccc1", "activity change, negative = cytotoxicity": "-5.21% (inactive)"},
      {"smiles": "Cc1cccc(OCCn2c(=S)[nH]c3c(F)cccc32)c1", "outcome": "inactive"},
      {"smiles": "S=c1[nH]c2ccccc2n1CCOc1ccc(Cl)cc1", "activity change, negative = cytotoxicity": "-18.1% (inactive)"},
      {"smiles": "Cc1ccc(C(C)C)c(OCCn2c(=S)[nH]c3cccc(Cl)c32)c1", "activity change, negative = cytotoxicity": "-14.8% (inactive)"},
      {"smiles": "CC(C)c1ccccc1OCCn1c(=S)[nH]c2ccccc21", "activity change, negative = cytotoxicity": "-18.4% (inactive)"},
      {"smiles": "CSc1nc2ccccc2n1CCOc1cc(C)ccc1C(C)C", "activity change, negative = cytotoxicity": "-10.2% (inactive)"},
      {"smiles": "CC(C)(C)c1ccccc1OCCn1c(=S)[nH]c2ccccc21", "activity change, negative = cytotoxicity": "-9.42% (inactive)"},
      {"smiles": "Cc1cccc(OCCn2c(=S)[nH]c3cc(F)ccc32)c1", "outcome": "inactive"},
      {"smiles": "Cc1ccc(C(C)C)c(OCCn2c(=S)[nH]c3c(F)cccc32)c1", "activity change, negative = cytotoxicity": "0.666% (inactive)"},
      {"smiles": "Cc1ccc(OCCn2c(C)nc3ccccc32)cc1", "activity change, negative = cytotoxicity": "-16.1% (inactive)"},
      {"smiles": "Cc1ccc(C(C)C)c(OCCn2c(=S)[nH]c3cccc(C)c32)c1", "activity change, negative = cytotoxicity": "-14.8% (inactive)"},
      {"smiles": "Fc1ccc(OCCn2c(=S)[nH]c3ccccc32)cc1", "activity change, negative = cytotoxicity": "-11.5% (inactive)"},
      {"smiles": "S=c1[nH]c2ccccc2n1CCOc1ccccc1", "activity change, negative = cytotoxicity": "-9.79% (inactive)"},
      {"smiles": "Cc1cccc2[nH]c(=S)n(CCOc3ccccc3)c12", "activity change, negative = cytotoxicity": "-4.27% (inactive)"},
      {"smiles": "Cc1ccc(OCCn2c(=S)[nH]c3ccccc32)cc1", "activity change, negative = cytotoxicity": "-6.11% (inactive)"},
      {"smiles": "Cc1ccc(OCCn2c(=S)[nH]c3ccccc32)c(C(C)C)c1", "outcome": "inactive"},
      {"smiles": "Cc1ccc(C(C)C)c(OCCn2c(=S)[nH]c3ccc(F)cc32)c1", "activity change, negative = cytotoxicity": "-15.2% (inactive)"},
      {"smiles": "Cc1ccc(C(C)C)c(OCCn2c(=S)[nH]c3c(C)cccc32)c1", "activity change, negative = cytotoxicity": "-17.4% (inactive)"},
      {"smiles": "COc1cccc(OCCn2c(=S)[nH]c3ccccc32)c1", "activity change, negative = cytotoxicity": "-0.915% (inactive)"},
      {"smiles": "Cc1ccc(OCCn2c(=S)[nH]c3ccccc32)c(C)c1", "activity change, negative = cytotoxicity": "-11.8% (inactive)"},
      {"smiles": "Cc1ccc(C(C)C)c(OCCn2c(=S)[nH]c3cccc(F)c32)c1", "activity change, negative = cytotoxicity": "-19.6% (inactive)"},
      {"smiles": "CC(C)(C)c1ccc(OCCn2cnc3ccccc32)cc1", "activity change, negative = cytotoxicity": "-14.3% (inactive)"},
      {"smiles": "c1ccc(OCCn2cnc3ccccc32)cc1", "activity change, negative = cytotoxicity": "-12.9% (inactive)"},
      {"smiles": "Cc1ccc(OCCn2cnc3ccccc32)c(C(C)C)c1", "activity change, negative = cytotoxicity": "6.12% (inactive)"},
      {"smiles": "S=c1[nH]c2cccc(Cl)c2n1CCOc1ccccc1", "outcome": "inactive"},
      {"smiles": "Cc1cccc(OCCn2c(=S)[nH]c3ccccc32)c1C", "activity change, negative = cytotoxicity": "-6.93% (inactive)"}
    ]}
  ]
}
